Test results as given in publication PMC5540273 (PLoS ONE, 2017).

test system: JAK1(JH1domain-catalytic); details: concentration: 1 μM, replicates: in singlicate; n = 1
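Also: KINOMEscan kinase panel screen.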

Question: How did the “%Inh” value turn out when `COc1cc2ncnc(Nc3ccc(OCc4ccccc4Br)c(Cl)c3)c2cc1OC.Cl` [GI261590] was run?
Answer: 17%

Question: `CSc1nn2c(=O)cc(N3CCOCC3)nc2n1Cc1cccc(Cl)c1Cl` [GSK2347225] was tested. Which “%Inh” value did it give?
Answer: 24%

Question: Which “%Inh” value does the source give for `Fc1cccc(COc2ccc(Nc3ncnc4sc(-c5ccc[nH]5)cc34)cc2Cl)c1` [GW707818] here?
Answer: 18%

Question: For `Cl.O=S(=O)(c1cccc(F)c1)c1ccc(Nc2ncnc3cc(Br)sc23)cc1Cl` [GSK306886], which “%Inh” value is on record?
Answer: 15%

Question: Which “%Inh” value does the source give for `CN1c2ccc(-c3ccc(C(=O)NCCO)cc3)cc2-c2[nH]ncc2S1(=O)=O` here?
Answer: 5%

Question: Which “%Inh” value does the source give for `Nc1nc(-c2ccc3c(N)n[nH]c3c2)cc(N2CCCCC2)n1` [GSK2228768] here?
Answer: 0%

Question: How did the “%Inh” value turn out when `Cn1ccc2ncnc(Oc3ccc(NC(=O)Nc4cccnc4)c(Cl)c3)c21` was run?
Answer: 12%

Question: With `Clc1cc(Nc2ncnc3cc[nH]c23)ccc1OCc1ccccn1` as the compound, how does the “%Inh” value read?
Answer: 3%

Question: `Cl.Cl.c1ccc(-c2cc3ccncc3cc2OC2CCNCC2)cc1` [GSK1122999] was tested. Which “%Inh” value did it give?
Answer: 22%

Question: With `Fc1ccc(Nc2nccc(-c3c(-c4ccc(Cl)cc4)nn4ncccc34)n2)cc1F` [GW829058] as the compound, how does the “%Inh” value read?
Answer: 0%

Question: With `C[C@H]1CC[C@@H](C(=O)Nc2ccccc2)CN1c1cc(-c2ccc3c(N)n[nH]c3c2)nc(N)n1` [GSK2283293] as the compound, how does the “%Inh” value read?
Answer: 0%

Question: Which “%Inh” value does the source give for `FC(F)(F)c1cc(Nc2nccc(-c3c(-c4ccc(Cl)cc4)nn4ncccc34)n2)ccc1Cl` [GW829351] here?
Answer: 0%

Question: For `FC(F)(F)c1ccc(-c2cc(-c3c[nH]nc3-c3ccccn3)ccn2)cc1` [GW599550], which “%Inh” value is on record?
Answer: 29%

Question: How did the “%Inh” value turn out when `Nc1nc(-c2cccnc2)c(-c2ccnc3ccccc23)s1` [GW684083] was run?
Answer: 6%

Question: Which “%Inh” value does the source give for `Cl.c1ccc(Cn2ncc3cc(Nc4ncnc5ccccc45)ccc32)cc1` [GW273749] here?
Answer: 8%

Question: For `O=C(NCCCN1CCCC1=O)c1cnc(NCc2cc(Cl)ccc2Cl)nc1NC1CCNCC1`, which “%Inh” value is on record?
Answer: 1%

Question: How did the “%Inh” value turn out when `Cc1ccc(O)cc1Nc1cc(C(F)(F)F)nc2ccc(-c3ccncc3)cc12` [GW630823] was run?
Answer: 0%

Question: How did the “%Inh” value turn out when `C[C@@H]1CCN(C(=O)CO)C[C@@H]1N(C)c1ncnc2[nH]ccc12` was run?
Answer: 94%

Question: `COc1ccc(NC(=O)Nc2ccc(C)c(-c3ccc(C(=O)Nc4ccncc4)cc3)c2)cc1` [GSK1398475] was tested. Which “%Inh” value did it give?
Answer: 11%

Question: `O=c1cc(N2CCOCC2)nc2n(Cc3cccc(Cl)c3)ccn12` [GSK2296823] was tested. Which “%Inh” value did it give?
Answer: 0%

Question: `CC(C)N1CCC(n2cnc(-c3ccc(F)cc3)c2-c2ccnc(N)n2)CC1` [SB-223132] was tested. Which “%Inh” value did it give?
Answer: 0%

Question: With `Clc1cccc(-c2nc(Nc3ccncc3)c3ccccc3n2)c1` [GW873004] as the compound, how does the “%Inh” value read?
Answer: 0%

Question: `COC(=O)c1c(-c2ccccc2)c2cc(Cl)ccc2c(=O)n1Cc1ccc(S(C)(=O)=O)cc1` was tested. Which “%Inh” value did it give?
Answer: 0%

Question: How did the “%Inh” value turn out when `Oc1ccc2ncnc(Nc3ccc(OCc4ccccc4)cc3)c2c1` [GI262866] was run?
Answer: 12%

Question: `COc1cc2c(Nc3cccc(NC(=O)c4ccccc4)c3)ncnc2cc1OCCCN1CCOCC1` [GSK223810] was tested. Which “%Inh” value did it give?
Answer: 0%

Question: For `CCc1nc(-c2cccc(C)c2)c(-c2ccnc(NC(=O)c3ccccc3)c2)s1`, which “%Inh” value is on record?
Answer: 22%

Question: How did the “%Inh” value turn out when `Clc1ccc(-c2cc(-c3c[nH]nc3-c3ccccn3)ccn2)cc1` [GW681251] was run?
Answer: 0%

Question: For `Nc1nc(-c2ccc3c(N)n[nH]c3c2)cc(N2CCC[C@@H](C(=O)Nc3ccccc3)C2)n1.O=C(O)C(F)(F)F.O=C(O)C(F)(F)F` [GSK2288359], which “%Inh” value is on record?
Answer: 14%

Question: How did the “%Inh” value turn out when `CCn1c(-c2ccncc2)nc2cnccc21` [SB-735216] was run?
Answer: 15%

Question: For `Cn1ccc2ncnc(Nc3ccc(Oc4cccc(Cl)c4)c(Cl)c3)c21`, which “%Inh” value is on record?
Answer: 16%

Question: How did the “%Inh” value turn out when `Fc1ccc(-c2ncn(CCCNCc3ccccc3)c2-c2ccncc2)cc1` was run?
Answer: 0%

Question: `CC(C)(C)OC(=O)NC1CCCN(c2cc(-c3ccc4c(N)n[nH]c4c3)nc(N)n2)C1` (stereo not shown) [GSK2286096] was tested. Which “%Inh” value did it give?
Answer: 6%

Question: Which “%Inh” value does the source give for `CC(=O)Nc1n[nH]c2ncc(-c3ccccc3)cc12` [SB-548492] here?
Answer: 0%

Question: Which “%Inh” value does the source give for `COc1ccc(Nc2nccc(N3CCC(NC(=O)Nc4ccc5c(c4)OCO5)C3)n2)cc1` (stereo not shown) [GSK1379745] here?
Answer: 0%

Question: How did the “%Inh” value turn out when `CN1CCC(n2cnc(-c3ccc(F)cc3)c2-c2ccnc(NC3CCNCC3)n2)CC1` [SB-229482] was run?
Answer: 0%

test system: JAK1(JH2domain-pseudokinase); details: concentration: 1 μM, replicates: in singlicate; n = 1

Question: For `COc1cc2ncnc(Nc3ccc(OCc4ccccc4Br)c(Cl)c3)c2cc1OC.Cl` [GI261590], which “%Inh” value is on record?
Answer: 0%

Question: With `CSc1nn2c(=O)cc(N3CCOCC3)nc2n1Cc1cccc(Cl)c1Cl` [GSK2347225] as the compound, how does the “%Inh” value read?
Answer: 0%

Question: How did the “%Inh” value turn out when `Fc1cccc(COc2ccc(Nc3ncnc4sc(-c5ccc[nH]5)cc34)cc2Cl)c1` [GW707818] was run?
Answer: 4%

Question: For `Cl.O=S(=O)(c1cccc(F)c1)c1ccc(Nc2ncnc3cc(Br)sc23)cc1Cl` [GSK306886], which “%Inh” value is on record?
Answer: 0%

Question: With `CN1c2ccc(-c3ccc(C(=O)NCCO)cc3)cc2-c2[nH]ncc2S1(=O)=O` as the compound, how does the “%Inh” value read?
Answer: 35%

Question: With `Nc1nc(-c2ccc3c(N)n[nH]c3c2)cc(N2CCCCC2)n1` [GSK2228768] as the compound, how does the “%Inh” value read?
Answer: 0%

Question: `Cn1ccc2ncnc(Oc3ccc(NC(=O)Nc4cccnc4)c(Cl)c3)c21` was tested. Which “%Inh” value did it give?
Answer: 4%

Question: Which “%Inh” value does the source give for `Clc1cc(Nc2ncnc3cc[nH]c23)ccc1OCc1ccccn1` here?
Answer: 35%

Question: How did the “%Inh” value turn out when `Cl.Cl.c1ccc(-c2cc3ccncc3cc2OC2CCNCC2)cc1` [GSK1122999] was run?
Answer: 0%

Question: `Fc1ccc(Nc2nccc(-c3c(-c4ccc(Cl)cc4)nn4ncccc34)n2)cc1F` [GW829058] was tested. Which “%Inh” value did it give?
Answer: 12%

Question: How did the “%Inh” value turn out when `C[C@H]1CC[C@@H](C(=O)Nc2ccccc2)CN1c1cc(-c2ccc3c(N)n[nH]c3c2)nc(N)n1` [GSK2283293] was run?
Answer: 0%

Question: With `FC(F)(F)c1cc(Nc2nccc(-c3c(-c4ccc(Cl)cc4)nn4ncccc34)n2)ccc1Cl` [GW829351] as the compound, how does the “%Inh” value read?
Answer: 0%

Question: For `FC(F)(F)c1ccc(-c2cc(-c3c[nH]nc3-c3ccccn3)ccn2)cc1` [GW599550], which “%Inh” value is on record?
Answer: 0%

Question: For `Nc1nc(-c2cccnc2)c(-c2ccnc3ccccc23)s1` [GW684083], which “%Inh” value is on record?
Answer: 0%

Question: With `Cl.c1ccc(Cn2ncc3cc(Nc4ncnc5ccccc45)ccc32)cc1` [GW273749] as the compound, how does the “%Inh” value read?
Answer: 0%

Question: Which “%Inh” value does the source give for `O=C(NCCCN1CCCC1=O)c1cnc(NCc2cc(Cl)ccc2Cl)nc1NC1CCNCC1` here?
Answer: 4%

Question: `Cc1ccc(O)cc1Nc1cc(C(F)(F)F)nc2ccc(-c3ccncc3)cc12` [GW630823] was tested. Which “%Inh” value did it give?
Answer: 0%

Question: `C[C@@H]1CCN(C(=O)CO)C[C@@H]1N(C)c1ncnc2[nH]ccc12` was tested. Which “%Inh” value did it give?
Answer: 21%

Question: How did the “%Inh” value turn out when `COc1ccc(NC(=O)Nc2ccc(C)c(-c3ccc(C(=O)Nc4ccncc4)cc3)c2)cc1` [GSK1398475] was run?
Answer: 0%

Question: For `O=c1cc(N2CCOCC2)nc2n(Cc3cccc(Cl)c3)ccn12` [GSK2296823], which “%Inh” value is on record?
Answer: 0%

Question: How did the “%Inh” value turn out when `CC(C)N1CCC(n2cnc(-c3ccc(F)cc3)c2-c2ccnc(N)n2)CC1` [SB-223132] was run?
Answer: 56%

Question: With `Clc1cccc(-c2nc(Nc3ccncc3)c3ccccc3n2)c1` [GW873004] as the compound, how does the “%Inh” value read?
Answer: 16%

Question: `COC(=O)c1c(-c2ccccc2)c2cc(Cl)ccc2c(=O)n1Cc1ccc(S(C)(=O)=O)cc1` was tested. Which “%Inh” value did it give?
Answer: 0%

Question: Which “%Inh” value does the source give for `Oc1ccc2ncnc(Nc3ccc(OCc4ccccc4)cc3)c2c1` [GI262866] here?
Answer: 0%

Question: Which “%Inh” value does the source give for `COc1cc2c(Nc3cccc(NC(=O)c4ccccc4)c3)ncnc2cc1OCCCN1CCOCC1` [GSK223810] here?
Answer: 0%

Question: How did the “%Inh” value turn out when `CCc1nc(-c2cccc(C)c2)c(-c2ccnc(NC(=O)c3ccccc3)c2)s1` was run?
Answer: 3%

Question: `Clc1ccc(-c2cc(-c3c[nH]nc3-c3ccccn3)ccn2)cc1` [GW681251] was tested. Which “%Inh” value did it give?
Answer: 0%

Question: Which “%Inh” value does the source give for `Nc1nc(-c2ccc3c(N)n[nH]c3c2)cc(N2CCC[C@@H](C(=O)Nc3ccccc3)C2)n1.O=C(O)C(F)(F)F.O=C(O)C(F)(F)F` [GSK2288359] here?
Answer: 23%

Question: With `CCn1c(-c2ccncc2)nc2cnccc21` [SB-735216] as the compound, how does the “%Inh” value read?
Answer: 12%

Question: Which “%Inh” value does the source give for `Cn1ccc2ncnc(Nc3ccc(Oc4cccc(Cl)c4)c(Cl)c3)c21` here?
Answer: 0%

Question: Which “%Inh” value does the source give for `Fc1ccc(-c2ncn(CCCNCc3ccccc3)c2-c2ccncc2)cc1` here?
Answer: 24%

Question: For `CC(C)(C)OC(=O)NC1CCCN(c2cc(-c3ccc4c(N)n[nH]c4c3)nc(N)n2)C1` (stereo not shown) [GSK2286096], which “%Inh” value is on record?
Answer: 15%

Question: For `CC(=O)Nc1n[nH]c2ncc(-c3ccccc3)cc12` [SB-548492], which “%Inh” value is on record?
Answer: 87%

Question: How did the “%Inh” value turn out when `COc1ccc(Nc2nccc(N3CCC(NC(=O)Nc4ccc5c(c4)OCO5)C3)n2)cc1` (stereo not shown) [GSK1379745] was run?
Answer: 0%

Question: Which “%Inh” value does the source give for `CN1CCC(n2cnc(-c3ccc(F)cc3)c2-c2ccnc(NC3CCNCC3)n2)CC1` [SB-229482] here?
Answer: 0%
